# Assay results: the supplement of paper PMC9492666
# Structures can show the parent of a compound that is named as a salt.
# Assays:
# [1] = tested on: HCC1937; experiment: relative cell viability, compound + RSL3, vs DMSO (fraction of DMSO control); higher = less growth inhibition; conditions: 72 h
# [2] = tested on: MDA-MB-231; experiment: as above; conditions: 72 h
# 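Note: breast cancer cell viability read out with the CCK-8 kit after co-treatment of each compound with the ferroptosis inducer RSL3.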
SMILES,relative cell viability [1],relative cell viability [2]
COC(=O)N(CC(=O)O)Cc1cccc(OCc2nc(-c3ccc(Cl)cc3)oc2C)c1 + COC(=O)c1ccc([C@H]2c3[nH]c4ccccc4c3C[C@H](C(=O)OC)N2C(=O)CCl)cc1 [RSL3],0.538,0.709
CCCCCCCCCCCCC/C=C/[C@@H](O)[C@@H](N)CO + COC(=O)c1ccc([C@H]2c3[nH]c4ccccc4c3C[C@H](C(=O)OC)N2C(=O)CCl)cc1 [RSL3],0.0823,0.167
O=C(O)CCn1c2c(c3ccccc31)C[C@H](NS(=O)(=O)c1ccc(F)cc1)CC2 [Ramatroban] + COC(=O)c1ccc([C@H]2c3[nH]c4ccccc4c3C[C@H](C(=O)OC)N2C(=O)CCl)cc1 [RSL3],0.41,0.554
CC(C)(Oc1ccc(CCNC(=O)c2ccc(Cl)cc2)cc1)C(=O)O [Bezafibrate] + COC(=O)c1ccc([C@H]2c3[nH]c4ccccc4c3C[C@H](C(=O)OC)N2C(=O)CCl)cc1 [RSL3],0.594,0.518
COc1cc(N(C)C)cc(CN(C)CCc2ccc([N+](=O)[O-])cc2)c1O [CDC25 Phosphatase Inhibitor I] + COC(=O)c1ccc([C@H]2c3[nH]c4ccccc4c3C[C@H](C(=O)OC)N2C(=O)CCl)cc1 [RSL3],0.454,0.886
c1cc(-c2cnn3cc(-c4ccc(OCCN5CCCCC5)cc4)cnc23)ccn1 [Dorsomorphin dihydrochloride] + COC(=O)c1ccc([C@H]2c3[nH]c4ccccc4c3C[C@H](C(=O)OC)N2C(=O)CCl)cc1 [RSL3],0.111,0.286
COc1ccc(/C=C/c2cc(O)cc(O[C@@H]3O[C@H](CO)[C@@H](O)[C@H](O)[C@H]3O)c2)cc1 [Deoxyrhapontin] + COC(=O)c1ccc([C@H]2c3[nH]c4ccccc4c3C[C@H](C(=O)OC)N2C(=O)CCl)cc1 [RSL3],0.532,0.693
CC[C@H]1[C@@H](O)[C@@H]2[C@H](CC[C@]3(C)[C@@H]([C@H](C)CCC(=O)O)CC[C@@H]23)[C@@]2(C)CC[C@@H](O)C[C@@H]12 [Obeticholic Acid] + COC(=O)c1ccc([C@H]2c3[nH]c4ccccc4c3C[C@H](C(=O)OC)N2C(=O)CCl)cc1 [RSL3],0.513,0.543
O=P(O)(O)OC(CO)CO [β-Glycerol phosphate disodium salt pentahydrate] + COC(=O)c1ccc([C@H]2c3[nH]c4ccccc4c3C[C@H](C(=O)OC)N2C(=O)CCl)cc1 [RSL3],0.343,0.56
CC(=O)O[C@H](CC=C(C)C)C1=CC(=O)c2c(O)ccc(O)c2C1=O [Acetyl shikonin] + COC(=O)c1ccc([C@H]2c3[nH]c4ccccc4c3C[C@H](C(=O)OC)N2C(=O)CCl)cc1 [RSL3],0.665,0.681
Oc1ccc2c(c1)OCO2 [Sesamol] + COC(=O)c1ccc([C@H]2c3[nH]c4ccccc4c3C[C@H](C(=O)OC)N2C(=O)CCl)cc1 [RSL3],0.399,0.548
CC(C)(O)[C@@H]1Cc2cc3ccc(=O)oc3cc2O1 [marmesin] + COC(=O)c1ccc([C@H]2c3[nH]c4ccccc4c3C[C@H](C(=O)OC)N2C(=O)CCl)cc1 [RSL3],0.412,0.59
CC(C)C1=CC2=CC[C@@H]3[C@](C)(CCC[C@@]3(C)C(=O)O)[C@H]2CC1 [Abietic Acid] + COC(=O)c1ccc([C@H]2c3[nH]c4ccccc4c3C[C@H](C(=O)OC)N2C(=O)CCl)cc1 [RSL3],0.586,0.699
CC(c1cc2ccccc2s1)N(O)C(N)=O (configuration not stated) [Zileuton] + COC(=O)c1ccc([C@H]2c3[nH]c4ccccc4c3C[C@H](C(=O)OC)N2C(=O)CCl)cc1 [RSL3],0.895,0.633
CCC(C)(Oc1ccc(C2(c3ccc(OC(C)(CC)C(=O)O)cc3)CCCCC2)cc1)C(=O)O (configuration not stated) [Clinofibrate] + COC(=O)c1ccc([C@H]2c3[nH]c4ccccc4c3C[C@H](C(=O)OC)N2C(=O)CCl)cc1 [RSL3],0.561,0.452
CC(C)c1nc(N(C)S(C)(=O)=O)nc(-c2ccc(F)cc2)c1/C=C/[C@@H](O)C[C@@H](O)CC(=O)O [Rosuvastatin] + COC(=O)c1ccc([C@H]2c3[nH]c4ccccc4c3C[C@H](C(=O)OC)N2C(=O)CCl)cc1 [RSL3],0.54,0.527
